USP17 inh – human USP17-like deubiquitinase inhibition | inhibition, % at 50 µM | A8MUK1 | AID 1645855 | purified USP17, Ub-rhodamine cleavage fluorescence, 3 h | 47,000 compounds, 6.5% hits
OTUD3 block – human OTUD3 deubiquitinase inhibition. 47,000 compounds, 0.7% hits. Q5T2D3. inhibition, % at 25 µM. AID 1645858. purified OTUD3, Ub-rhodamine fluorescence, 2 h
USP28 inh – inhibitors of human USP28 deubiquitinase. Q96RU2. purified USP28, Ub-rhodamine cleavage fluorescence, 30 min. inhibition, % at 25 µM. 47,000 compounds, 3% hits. AID 1645857
USP30 block – blocks human USP30 ubiquitin-rhodamine cleavage | Q70CQ3 | purified USP30, Ub-rhodamine cleavage fluorescence | inhibition, % at 25 µM | 47,000 compounds, 5.3% hits | AID 1645860
Starred values were filed as active, the others as inactive; x = no result shown. Only some compounds are listed: those with a hit (about 11% of all), similar ones and a draw of the others. Rule as the data show it: active = inhibition above about 30%; inactive = the rest.

SMILES	USP17 inh	OTUD3 block	USP28 inh	USP30 block
CC(=O)N1CCc2cc(CNC(=O)Nc3cc(C)ccc3C)ccc21	43*	12	13	67*
Cc1ccc(C)c(N2CCn3c2nc2c3c(=O)[nH]c(=O)n2C)c1	1	0	3	15
CC(=O)c1ccc(N2CCN(C3=NC(C)C(=O)N3c3ccc(C)cc3)CC2)cc1 (stereo not drawn)	4	6	9	15
CCN(CC)C(=O)c1cnc(C2CCCCN2C(=O)c2ccc3c(c2)nc(C)n3C)nc1C (stereo not drawn)	-2	5	0	-4
Cc1ccc(S(=O)(=O)CCc2nc(-c3ccc(N4CCC(C)CC4)cc3)no2)cc1	x	0	7	45*
COc1ccc(C(O)=C2C(=O)C(=O)N(CCN3CCOCC3)C2c2cccc(O)c2)cc1F (stereo not drawn)	-36	0	0	-23
CS(=O)(=O)c1ccc(N2CCCN(C(=O)c3ccc(C(F)(F)F)cc3)CC2)cc1	-3	-47	-8	4
Cc1cccc(C(=O)N[C@@H]2C(=O)Nc3c(c(C)nn3C)[C@H]2c2cccc(C(F)(F)F)c2)c1	-8	-1	3	-17
O=C(Nc1ccccc1)c1ccc2c(c1)CC(c1ccccc1)OC2=O (stereo not drawn)	74*	13	5	17
CC(OC(=O)c1ccccc1Sc1ccccc1C#N)C(=O)Nc1cccc([N+](=O)[O-])c1 (stereo not drawn)	26	13	27	36*
Cc1ccc(-n2nnc(-c3noc(-c4ccccn4)n3)c2C)cc1	-5	-11	-6	-9
FC(F)(F)c1cccc(-c2nc(-c3ccccn3)no2)c1	3	0	6	10
Cc1ccc(C)c(NC(=O)COC(=O)C(Cc2c[nH]c3ccccc23)NC(=O)c2ccccc2Cl)c1 (stereo not drawn)	20	15	15	13
CC(NC(=O)Cc1ccc(Cl)cc1)C(=O)Nc1nc2ccccc2[nH]1 (stereo not drawn)	-15	-8	-7	-17
CCCNC(=O)c1ccc(Nc2cc(CCC)nc3nc(-c4cccnc4)nn23)cc1	27	8	11	11
Cc1cccc(CSc2nc3nc4c(cn3n2)C(=O)CC(C)(C)C4)c1	14	19	17	35*
CS(=O)(=O)N1CCCc2cc(C(=O)Nc3ccc4c(c3)OCO4)ccc21	4	14	85*	12
COc1cc2nc(SCC(=O)N3CCN(c4ccccc4)CC3)n3nc(CCn4nc(C)cc4C)nc3c2cc1OC	-3	11	-6	6
Cc1cc(C)n2nc(C(=O)N3CCCC3c3ncc(C)[nH]3)cc2n1 (stereo not drawn)	11	-3	-64	16
CC(C)c1ncc(CN2CCc3nc(-c4ccccn4)[nH]c(=O)c3C2)cn1	-69	2	-21	-42
COc1ccc(C(=O)Cn2nc(-c3ccco3)c(-c3cc(C)no3)cc2=O)cc1	47*	2	25	-5
CCOC(=O)C1CCCN(C(=O)C(=O)c2cn(CC(=O)N3CCCCC3)c3ccccc23)C1 (stereo not drawn)	34*	3	8	0
CC(C)N(C(=O)Cn1c(=O)[nH]c2ccccc21)c1ccccc1	58*	7	9	15
Cc1ccc(NC(=O)c2ccc(N3C(=O)C(C)CS3(=O)=O)cc2Cl)cc1C (stereo not drawn)	-2	0	39*	-1
O=C1COc2ccc(Br)cc2CN1Cc1ccccc1F	20	19	40*	27
SMILES	USP17 inh	OTUD3 block	USP28 inh	USP30 block
COc1ccc(C)cc1NC(=O)CSc1nc(C)nc2c1oc1ccccc12	52*	13	9	28
CC(=O)c1ccc(OCc2csc(-c3ccc(F)cc3)n2)cc1	43*	18	30*	37*
CCn1c(CNc2ccc(C)cc2)nnc1SCC(=O)Nc1ccccc1Cl	-18	-15	5	-31
CCn1c(CN2CCc3ccccc3C2)nc2cc(S(=O)(=O)N(C)C)ccc21	34*	-7	5	-42
Cc1ccc(C(=O)N2CCc3cc(-c4nc(NC(=O)C5(c6ccc(Cl)cc6)CCC5)sc4C)ccc32)cc1	28	-17	5	-92
COc1cc(C)cc2c1C(=O)c1c(cc(O)c(Cl)c1O)C2=O	74*	76*	80*	7
Cc1nc2cc(-c3nccn3C)nn2c(N2CCC(O)(c3ccccc3F)CC2)c1C	34*	-16	2	-5
O=C1C(NS(=O)(=O)Cc2ccccc2F)CCN1c1ccccc1 (stereo not drawn)	12	8	13	9
O=C(NCC(c1cccnc1)N1CCc2ccccc2C1)c1ccc(F)cc1 (stereo not drawn)	-7	-11	-8	-43
CCn1cc2c(n1)c(=O)n(Cc1ccccc1)c(=O)n2CC(=O)NCc1ccc(C)cc1	56*	35*	27	90*
O=c1[nH]c(=O)c2c(-c3ccc(-c4ccccc4)cc3)ccnc2[nH]1	17	5	-4	45*
Cc1cc(NC(=O)CSc2nnc(COc3ccc(Cl)cc3)o2)no1	3	-8	-3	-15
Cc1c(N2CCN(C(=O)COc3ccccc3)CC2)c(=O)n(C)c(=O)n1-c1ccccc1	-1	3	3	-6
COc1ccc(Nc2cc(C(=O)NCc3cccnc3)c3ccccc3n2)cc1OC	40*	-3	8	14
COc1ccc(C(=O)N2CCc3cc4ccccc4nc32)cc1	8	4	5	18
O=C(C1c2ccccc2C(=O)N(Cc2ccccc2)C12CCCC2)N1CCOCC1 (stereo not drawn)	-7	-8	-7	0
Cc1ccccc1CNS(=O)(=O)c1ccc2c(c1)NC(=O)CCS2	7	14	13	18
CC(C)C12CN3CC(C(C)C)(CN(C1)C3c1ccc([N+](=O)[O-])o1)C2=O (stereo not drawn)	17	25	11	17
O=C(Cn1cnc2c(cnn2-c2ccc(Cl)cc2)c1=O)NCc1ccccc1Cl	55*	36*	9	29
CCOC(=O)c1oc2ccccc2c1NC(=O)COC(=O)c1cc(=O)[nH]c2ccccc12	-10	-1	0	0
CO[C@H]1/C=C/[C@@](C)(O)/C=C/C(=O)O[C@H](C)[C@@H](C)CC/C=C/1C	-1	4	5	39*
CCCC[C@@H](C)/C=C(C)/C=C(\C)C(=O)NC1=C[C@](O)(/C=C/C=C/C=C/C(=O)NC2=C(O)CCC2=O)[C@@H]2O[C@@H]2C1=O	73*	69*	73*	2
CCn1c(=O)c(CCC(=O)NCc2ccc(OC)cc2)c(C)c2c(C)nn(-c3ccccc3C)c21	70*	24	56*	77*
C[C@@H]1CCC2(C)CC[C@]3(C)C(=CCC4[C@@]5(C)CCC(O)C(C)(C)C5CC[C@]43C)C2[C@H]1C (stereo partly drawn)	9	6	10	21
